Experiment [1] in a line: NCI Yeast Anticancer Drug Screen. Data for the rad50 strain (AID 155).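 Further: 0% = growth of vehicle-only cultures of the same strain.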 The note with it: S. cerevisiae rad50 strain growth inhibition, stronger effect = higher value. In outline:
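A DNA repair-deficient yeast mutant serves as the test organism; compound-induced growth inhibition is calculated against vehicle-treated cells.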

The nature of experiment [2]: NCI Yeast Anticancer Drug Screen. Data for the mec2-1 strain (AID 157). Conditions: S. cerevisiae mec2-1 strain, stronger effect = higher value. The gist of the method: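 Strain: mec2-1 (DNA repair/cell cycle alteration). Compound exposure, then growth measured; inhibition expressed relative to vehicle.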
Experiment [3] can be described thus: NCI Yeast Anticancer Drug Screen. Data for the sgs1 mgt1 strain (AID 161).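 Further: 0% = growth of cultures given vehicle only.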 The note with it: S. cerevisiae sgs1 mgt1 strain, stronger effect = higher value. In outline: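 Genetically altered yeast, compound exposure, growth inhibition relative to vehicle.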
The nature of experiment [4]: NCI Yeast Anticancer Drug Screen. Data for the cln2 rad14 strain (AID 165).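 Further: 0% = growth equal to vehicle treated cultures.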 Conditions: S. cerevisiae cln2 rad14 strain, stronger effect = higher value. The gist of the method:
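Compounds are applied to the cln2 rad14 yeast strain, and growth is then compared with that of vehicle-treated cultures to give inhibition.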

Experiment [5] in a line: NCI Yeast Anticancer Drug Screen. Data for the bub3 strain (AID 167). The note with it: S. cerevisiae bub3 mutant strain, stronger effect = higher value. The gist of the method: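 Inhibition values come from growth of compound-treated mutant yeast normalised to vehicle-treated controls.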
Experiment [6] can be described thus: NCI Yeast Anticancer Drug Screen. Data for the mlh1 rad18 strain (AID 175). The note with it: S. cerevisiae mlh1 rad18 strain growth inhibition, stronger effect = higher value. The gist of the method:
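Read-out is yeast growth inhibition, calculated against vehicle-only controls. The compound was applied to a strain engineered with DNA damage repair alterations.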

Setting [7] is: at 5.0 µM (retest, dose inferred, filed as 0.5).
[8] abbreviates: at 50.0 µM (retest, dose inferred, filed as 5.0).

Structures are written as SMILES. Where “and” joins values, the source holds several entries; their conditions need not be identical. Identical values can stand only once. The panel holds about 79,000 compounds, 15% with a hit somewhere; the sample as a whole holds those more often. The source holds several records for some structures; these can differ, active in one and inactive in another. Calls of active or inactive are those of the source. No stated cut-off is given here; in the data, active means growth inhibition above about 70%; inactive means the rest.

Regarding `CN1C(c2ccccc2)CC(=NOCc2ccccc2)CC1c1ccccc1` (stereo not given), the growth inhibition in experiment [1] (setting [7]) was 83% (active); in experiment [1] (setting [8]), 96% (active); in experiment [1] (at 50.0 µM), 78.5% (active); in experiment [2] (setting [7]), 94% (active); in experiment [2] (setting [8]), 97% (active); in experiment [2] (at 50.0 µM), 83.8% (active). Besides, the growth inhibition in experiment [3] (setting [7]) was 76% (active); in experiment [3] (setting [8]), 97% (active); in experiment [3] (at 50.0 µM) it was 88.8% (active); in experiment [4] (setting [7]) it was 65% (inactive); in experiment [4] (setting [8]), 97% (active); in experiment [4] (at 50.0 µM) it was 86.6% (active). In addition, the growth inhibition in experiment [5] (setting [7]) was 78% (active); in experiment [5] (setting [8]), 96% (active); in experiment [5] (at 50.0 µM), 84% (active); in experiment [6] (setting [7]), 94% (active); in experiment [6] (setting [8]), 96% (active).
With `CC1CC[P+](c2ccccc2)(c2ccccc2)c2c1ccc1ccccc21` (stereo not given), the growth inhibition was 76% (active) in experiment [1] (setting [7]); 98% (active) in experiment [1] (setting [8]); 84.9% (active) in experiment [1] (at 50.0 µM); 54% (inactive) in experiment [2] (setting [7]); 98% (active) in experiment [2] (setting [8]); 90.2% (active) in experiment [2] (at 50.0 µM). For the same molecule, the growth inhibition is 81% (active) in experiment [3] (setting [7]); 98% (active) in experiment [3] (setting [8]); 91.2% (active) in experiment [3] (at 50.0 µM); 30% (inactive) in experiment [4] (setting [7]); 97% (active) in experiment [4] (setting [8]); 88.8% (active) in experiment [4] (at 50.0 µM). Further, the growth inhibition in experiment [5] (setting [7]) was 67% (inactive); in experiment [5] (setting [8]), 99% (active); in experiment [5] (at 50.0 µM), 88.6% (active); in experiment [6] (setting [7]), 64% (inactive); in experiment [6] (setting [8]) it was 97% (active).
Turning to `CC1OC(OC2CC(O)(C(=O)CO)Cc3c(O)c4c(c(O)c32)C(=O)c2ccccc2C4=O)CC(N)C1O` (stereo not given), the growth inhibition in experiment [1] (setting [7]) is 87% (active); in experiment [1] (setting [8]), 96% (active); in experiment [1] (at 50.0 µM) it was 87.8% (active); in experiment [2] (setting [7]), 62% (inactive); in experiment [2] (setting [8]), 95% (active); in experiment [2] (at 50.0 µM), 91.1% (active). The growth inhibition in experiment [3] (setting [7]) was 86% (active); in experiment [3] (setting [8]), 97% (active); in experiment [3] (at 50.0 µM), 89.5% (active); in experiment [4] (setting [7]) it was 57% (inactive); in experiment [4] (setting [8]), 95% (active); in experiment [4] (at 50.0 µM), 87.3% (active). The growth inhibition in experiment [5] (setting [7]) was 56% (inactive); in experiment [5] (setting [8]), 96% (active); in experiment [5] (at 50.0 µM) it was 89.1% (active); in experiment [6] (setting [7]), 77% (active); in experiment [6] (setting [8]), 94% (active).
On to `CCCCCC[C@H](C/C=C\CCCCCCCC(=O)OC)OC(C)=O`, for which the growth inhibition in experiment [1] (setting [7]) is -6% (inactive); in experiment [1] (setting [8]) it was 27% (inactive); in experiment [1] (at 50.0 µM) it was -0.2% (inactive) and -4.1% (inactive); in experiment [2] (setting [7]), -4% (inactive); in experiment [2] (setting [8]) it was 69% (inactive); in experiment [2] (at 50.0 µM) it was 2.25% (inactive) and -0.75% (inactive). Also, the growth inhibition in experiment [3] (setting [7]) is -6% (inactive); in experiment [3] (setting [8]) it was 42% (inactive); in experiment [3] (at 50.0 µM) it was 29.2% (inactive) and -40.8% (inactive); in experiment [4] (setting [7]) it was -1% (inactive); in experiment [4] (setting [8]), -4% (inactive); in experiment [4] (at 50.0 µM) it was 73.5% (active) and 54.6% (inactive). The growth inhibition in experiment [5] (setting [7]) is -6% (inactive); in experiment [5] (setting [8]), 92% (active); in experiment [5] (at 50.0 µM) it was 3.65% (inactive) and -26.2% (inactive); in experiment [6] (setting [7]), -3% (inactive); in experiment [6] (setting [8]) it was 21% (inactive); in experiment [6] (at 50.0 µM) it was 9.45% (inactive) and -22.9% (inactive).
For `CCCCCCCc1c(Cl)nc(Cl)nc1Cl`, the growth inhibition is 11% (inactive) in experiment [1] (setting [7]); 92% (active) in experiment [1] (setting [8]); 78.3% (active) in experiment [1] (at 50.0 µM); 12% (inactive) in experiment [2] (setting [7]); 97% (active) in experiment [2] (setting [8]); 88.3% (active) in experiment [2] (at 50.0 µM). Besides, the growth inhibition in experiment [3] (setting [7]) was 3% (inactive); in experiment [3] (setting [8]) it was 96% (active); in experiment [3] (at 50.0 µM) it was 87% (active); in experiment [4] (setting [7]), 11% (inactive); in experiment [4] (setting [8]), 78% (active); in experiment [4] (at 50.0 µM), 46% (inactive). In addition, the growth inhibition in experiment [5] (setting [7]) is 4% (inactive); in experiment [5] (setting [8]), 99% (active); in experiment [5] (at 50.0 µM) it was 76.2% (active); in experiment [6] (setting [7]), 16% (inactive); in experiment [6] (setting [8]) it was 96% (active).
As to `CSc1ccc(N2C(=O)CSC2=S)cc1Cl`, the growth inhibition was 27% (inactive) in experiment [1] (setting [7]); 74% (active) in experiment [1] (setting [8]); 97.5% (active) in experiment [1] (at 50.0 µM); 27% (inactive) in experiment [2] (setting [7]); 40% (inactive) in experiment [2] (setting [8]); 94.3% (active) in experiment [2] (at 50.0 µM). Moreover, the growth inhibition in experiment [3] (setting [7]) was 16% (inactive); in experiment [3] (setting [8]) it was 79% (active); in experiment [3] (at 50.0 µM), 95.2% (active); in experiment [4] (setting [7]), -1% (inactive); in experiment [4] (setting [8]), -4% (inactive); in experiment [4] (at 50.0 µM), 29.1% (inactive). In addition, the growth inhibition in experiment [5] (setting [7]) is 37% (inactive); in experiment [5] (setting [8]) it was 82% (active); in experiment [5] (at 50.0 µM), 92.4% (active); in experiment [6] (setting [7]) it was 31% (inactive); in experiment [6] (setting [8]) it was 94% (active); in experiment [6] (at 50.0 µM) it was 97% (active).
In the case of `COc1ccc(C2c3cc4c(cc3OC(NNC(N)=O)C2C)OCO4)cc1` (stereo not given), the growth inhibition in experiment [1] (setting [7]) was -1% (inactive); in experiment [1] (setting [8]), 96% (active); in experiment [1] (at 50.0 µM), 84.5% (active); in experiment [2] (setting [7]), -36% (inactive); in experiment [2] (setting [8]) it was 96% (active); in experiment [2] (at 50.0 µM) it was 80.4% (active). The growth inhibition in experiment [3] (setting [7]) is -38% (inactive); in experiment [3] (setting [8]), 96% (active); in experiment [3] (at 50.0 µM) it was 87.8% (active); in experiment [4] (setting [7]) it was -4% (inactive); in experiment [4] (setting [8]) it was 95% (active); in experiment [4] (at 50.0 µM), 76% (active). Also, the growth inhibition is -34% (inactive) in experiment [5] (setting [7]); 99% (active) in experiment [5] (setting [8]); 85.8% (active) in experiment [5] (at 50.0 µM); 6% (inactive) in experiment [6] (setting [7]); 97% (active) in experiment [6] (setting [8]); 85.8% (active) in experiment [6] (at 50.0 µM).
Consider `CCCCN(CCCC)C(Cl)=Nc1ccccc1`, for which the growth inhibition was 35% (inactive) in experiment [1] (setting [7]); 32% (inactive) in experiment [1] (setting [8]); 80.9% (active) in experiment [1] (at 50.0 µM); 29% (inactive) in experiment [2] (setting [7]); 24% (inactive) in experiment [2] (setting [8]); 87.1% (active) in experiment [2] (at 50.0 µM). In addition, the growth inhibition in experiment [3] (setting [7]) was 31% (inactive); in experiment [3] (setting [8]) it was 30% (inactive); in experiment [3] (at 50.0 µM) it was 88.2% (active); in experiment [4] (setting [7]), 17% (inactive); in experiment [4] (setting [8]), 19% (inactive); in experiment [4] (at 50.0 µM), 81% (active). For the same molecule, the growth inhibition in experiment [5] (setting [7]) is 33% (inactive); in experiment [5] (setting [8]), 38% (inactive); in experiment [5] (at 50.0 µM), 82.4% (active); in experiment [6] (setting [7]), 39% (inactive); in experiment [6] (setting [8]), 57% (inactive); in experiment [6] (at 50.0 µM), 77.4% (active).

These data come from PubChem BioAssay (NCI).
